From PubChem BioAssay (NCATS) come the findings set out here.

“And” between values parts separate entries of the source, which are not always exact repeats. Identical values can stand only once. Results filed as inconclusive are left out. Some structures have more than one record in an assay (separate samples or runs), and their calls can disagree. The source made the active and inactive calls. Unless noted, the call rests on the fitted dose curve; in most records, active means well fitted curve in the direction sought with a large enough effect; inconclusive means small, poorly fitted or top-dose-only effect, or another doubt; inactive means no such curve, though single readings can be large; an effect the other way counts as inactive or inconclusive.

One test deals with Rap guanine nucleotide exchange factor 4 (Homo sapiens) (UniProt Q8WZA2). Nature of the test: Confirmatory qHTS for agonist of cAMP-regulated guanine nucleotide exchange factor 4 (EPAC2) (AID 1645884).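 Further: nucleotide exchange releases bodipy-GDP from Rap1 and this lowers its fluorescence; on the % scale 0 is the no-effect control and ±100 the full control effect; nearly all actives have a fitted effect of over 65% in size.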 The settings on record: EPAC2 GEF activity, Rap1B-BODIPY-GDP fluorescence, percent relative to cAMP agonist control; series mostly up to 154 µM. A general note: In qHTS, concentration-response curves come from the screen itself.
Rap guanine nucleotide exchange factor 4 (Homo sapiens), sequence (Q8WZA2 whole entry, looked up): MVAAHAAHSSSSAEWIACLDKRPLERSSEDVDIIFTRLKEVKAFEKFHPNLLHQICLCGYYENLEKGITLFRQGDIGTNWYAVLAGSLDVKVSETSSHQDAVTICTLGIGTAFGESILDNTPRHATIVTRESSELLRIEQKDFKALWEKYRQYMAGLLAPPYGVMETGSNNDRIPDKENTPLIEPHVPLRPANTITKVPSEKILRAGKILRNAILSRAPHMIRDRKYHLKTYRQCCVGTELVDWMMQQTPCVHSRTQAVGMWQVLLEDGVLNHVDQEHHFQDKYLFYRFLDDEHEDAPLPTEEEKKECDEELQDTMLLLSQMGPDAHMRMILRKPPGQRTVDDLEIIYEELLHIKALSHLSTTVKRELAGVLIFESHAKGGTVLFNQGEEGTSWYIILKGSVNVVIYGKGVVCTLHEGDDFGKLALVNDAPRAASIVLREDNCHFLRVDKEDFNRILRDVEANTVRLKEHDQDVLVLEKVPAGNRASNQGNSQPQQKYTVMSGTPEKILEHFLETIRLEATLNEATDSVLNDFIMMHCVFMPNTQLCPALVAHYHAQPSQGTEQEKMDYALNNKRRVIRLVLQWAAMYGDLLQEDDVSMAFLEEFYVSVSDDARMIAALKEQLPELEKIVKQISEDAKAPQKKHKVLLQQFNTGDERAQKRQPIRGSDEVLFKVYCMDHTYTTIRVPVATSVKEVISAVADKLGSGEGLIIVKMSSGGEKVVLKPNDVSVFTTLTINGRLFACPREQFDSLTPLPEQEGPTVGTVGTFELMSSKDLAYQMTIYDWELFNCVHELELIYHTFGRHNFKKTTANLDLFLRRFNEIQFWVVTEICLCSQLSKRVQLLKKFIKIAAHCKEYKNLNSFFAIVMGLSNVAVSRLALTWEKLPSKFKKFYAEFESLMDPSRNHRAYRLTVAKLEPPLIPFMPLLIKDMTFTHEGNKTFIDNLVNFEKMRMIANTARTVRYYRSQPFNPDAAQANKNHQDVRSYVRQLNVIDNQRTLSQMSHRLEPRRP
Regarding `Clc1ccc(COC(Cn2ccnc2)c2ccc(Cl)cc2Cl)cc1` (stereo not drawn), the outcome was “inactive”.
Still for that read-out and setting: the value for `O=c1oc2ccccc2c(O)c1C(CC(O)c1ccc(-c2ccc(Br)cc2)cc1)c1ccccc1` (stereo not drawn) was “inactive”; that for `CC(C)(C)CC(C)(C)c1ccc(O)cc1` was “inactive”.
On the same count and under the same terms, then `CC(C)=CC1C(C(=O)OCc2cccc(Oc3ccccc3)c2)C1(C)C` (stereo not drawn), with “inactive”; and `C[C@H]1O[C@@H](O[C@H]2[C@@H](O)C[C@H](O[C@H]3[C@@H](O)C[C@H](O[C@H]4CC[C@@]5(C)[C@H](CC[C@@H]6[C@@H]5CC[C@]5(C)[C@@H](C7=CC(=O)OC7)CC[C@]65O)C4)O[C@@H]3C)O[C@@H]2C)C[C@H](O)[C@@H]1O`, with “inactive”.
Regarding `O=c1[nH]c2ccccc2n1C1CCN(CCCC(c2ccc(F)cc2)c2ccc(F)cc2)CC1`, the outcome was “inactive”.

For another test the target is unchanged. The test can be described thus: Confirmatory qHTS for antagonist of cAMP-regulated guanine nucleotide exchange factor 4 (EPAC2) (AID 1645885). Further: nearly all actives have a fitted effect of over 25% in size. Further: potency means the concentration at half of the fitted maximal effect. On activity change, negative = inhibition: on the % scale 0 is the no-effect control and ±100 the full control effect. The settings on record: EPAC2 Rap1B-BODIPY-GDP exchange fluorescence, biochemical; series mostly up to 12.7 µM.
Consider `Clc1ccc(COC(Cn2ccnc2)c2ccc(Cl)cc2Cl)cc1` (stereo not drawn), for which the Potency is 44.1 µM (active) and inactive.
The same measure, in the same setting: the value for `O=c1oc2ccccc2c(O)c1C(CC(O)c1ccc(-c2ccc(Br)cc2)cc1)c1ccccc1` (stereo not drawn) was 44.1 µM (active); that for `CC(C)(C)CC(C)(C)c1ccc(O)cc1` was 49.4 µM (active) and 56.9 µM (active).
Still for that read-out and setting: then `CC(C)=CC1C(C(=O)OCc2cccc(Oc3ccccc3)c2)C1(C)C` (stereo not drawn), with “inactive”.
The same measure, in the same setting: then `Oc1cc(Cl)ccc1Oc1ccc(Cl)cc1Cl`, with 52 µM (active).

The target of the next test is Catechol O-methyltransferase (Homo sapiens) (UniProt P21964). Nature of the test: Confirmatory Screen for Target Class Profiling of Small Molecule Inhibitors of Methyltransferases (AID 1745852; calls by dose curve; further: potency means the concentration at half of the fitted maximal effect; on activity change, negative = inhibition: on the % scale 0 is the no-effect control and ±100 the full control effect). The settings on record: MTase-Glo luminescence, SAH detection, recombinant enzyme; measured here: COMT max response; stronger effect = lower value.
Catechol O-methyltransferase (Homo sapiens), sequence (P21964 whole entry, looked up): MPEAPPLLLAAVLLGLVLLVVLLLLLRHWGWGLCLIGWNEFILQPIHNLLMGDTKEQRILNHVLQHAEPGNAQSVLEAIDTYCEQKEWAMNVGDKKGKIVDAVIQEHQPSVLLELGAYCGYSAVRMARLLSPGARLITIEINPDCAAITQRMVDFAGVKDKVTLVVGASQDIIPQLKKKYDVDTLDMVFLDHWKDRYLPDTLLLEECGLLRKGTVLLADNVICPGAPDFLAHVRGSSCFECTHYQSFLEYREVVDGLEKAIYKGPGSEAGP
Consider `CC[C@@H](CO)NC(=O)[C@@H]1C=C2c3cccc4c3c(cn4C)C[C@H]2N(C)C1`, for which the activity is 1.79%.
Same read-out and setting: then `N#CC(C#N)=Cc1ccc(O)c(O)c1`, with 34.9%; and `CC[N+](CC)(CC)CC`, with 2.75%.
Still for that read-out and setting: the value for `CN1C[C@H](CNC(=O)OCc2ccccc2)C[C@@H]2c3cccc4c3c(cn4C)C[C@H]21` was -5.5%.
Same read-out and setting: the value for `Nc1ccncc1` was 0%; that for `CC(C)=CCOc1c2occc2cc2ccc(=O)oc12` was -8.52%.

In another test the target is Guanidinoacetate N-methyltransferase (Homo sapiens) (UniProt Q14353). The description is as above. The settings on record: MTase-Glo luminescence, SAH detection, recombinant enzyme; activity change, negative = inhibition: at 57.3 µM (top of the series).
Regarding `CC[C@@H](CO)NC(=O)[C@@H]1C=C2c3cccc4c3c(cn4C)C[C@H]2N(C)C1`, the activity change, negative = inhibition was -1.19%.
As for `N#CC(C#N)=Cc1ccc(O)c(O)c1`, the activity change, negative = inhibition was determined as 1.06%.
On the same count and under the same terms, the value for `CC[N+](CC)(CC)CC` was 3.74%; that for `CN1C[C@H](CNC(=O)OCc2ccccc2)C[C@@H]2c3cccc4c3c(cn4C)C[C@H]21` was 5.68%.
For `Nc1ccncc1`, the Potency is 30.6 µM (active).
For the compound `CC(C)=CCOc1c2occc2cc2ccc(=O)oc12`, the activity change, negative = inhibition is -1.68%.
